# Bioassay records from PubChem BioAssay.
# ELG1 DNA repair: inhibitors of ELG1-dependent DNA repair in HEK293T cells | HEK293T ELG1-luciferase reporter, luminescence, 16 h; DNA damage induced by 5-fluorouridine | Potency, µM (titrated, usually from 46.1 µM), without a hit: at the top dose activity change, negative = inhibition, most hits filed as inhibitors | hit rate 2.3% among 330,000 | AID 504467; further: potency means the concentration at half of the fitted maximal effect; nearly all actives have a fitted effect of over 55% in size
#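 Cells (2,000 per well) received 5-fluorouridine plus test compound or DMSO and were incubated 16 hr at 37 °C, 5% CO2. Luciferase activity was read by luminescence 30 min after ONE-Glo addition; signal suppression marked inhibition of damage-induced ELG1 function.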
# VP16 counter: Gal4-VP16 reporter inhibition counter-screen; hit rate 3.5% among 310,000; Potency, µM (top dose mostly 53.6 µM), inactives show top-dose activity, negative = inhibition, hits mostly inhibitors; Drosophila S2 Gal4-VP16 UAS-luciferase, luminescence, 20 h;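 further: Gal4-VP16 expression switched on by copper sulfate through the metallothionein promoter; potency means the concentration at half of the fitted maximal effect; nearly all actives have a fitted effect of over 50% in size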
# DT40 TDP1 CPT: DT40-hTDP1 cell growth loss with CPT; chicken DT40 Tdp1-/-;hTDP1 cells + 20 nM CPT, ATP luminescence, 48 h; Potency, µM (series often up to 46.2 µM), without a hit: at the highest dose activity change, negative = growth inhibition, most hits filed as inhibitors; hit rate 12% among 420,000; AID 686979; further: potency means the concentration at half of the fitted maximal effect; nearly all actives have a fitted effect of over 55% in size
#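 Chicken DT40 Tdp1-/- cells stably complemented with human TDP1 were seeded at 400 cells/well in medium containing 20 nM camptothecin, exposed to pin-transferred compounds, and grown at 37 °C for at least 48 hr. Viability was read as ATP luminescence.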
# TDP1 cell noCPT: qHTS for Inhibitors of human tyrosyl-DNA phosphodiesterase 1 (TDP1): qHTS in cells in absence of CPT; Potency, µM (series often up to 46.2 µM), for inactives: at the highest dose activity change, negative = growth inhibition, most hits filed as inhibitors; DT40 Tdp1-/- hTDP1 cells, no CPT, ATP luminescence, 48 h; hit rate 15% among 420,000; further: potency means the concentration at half of the fitted maximal effect; nearly all actives have a fitted effect of over 55% in size
#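 DT40 Tdp1-/-;hTDP1 cells, no CPT (DMSO vehicle only), 400 cells/well; compounds pin-transferred; ≥48 hr, 37 °C; CellTiter-Glo 30 min RT dark, luminescence read.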
# RORg inh: ROR gamma (mouse) transcription inhibition. Drosophila S2 Gal4-RORgamma UAS-luciferase reporter, 20 h. Potency, µM (doses to about 53.6 µM), for the others: at the highest dose activity change, negative = inhibition, usual class: inhibitors. hit rate 5.4% among 310,000. P51450; further: potency means the concentration at half of the fitted maximal effect; nearly all actives have a fitted effect of over 60% in size
# Target sequence (P51450 whole entry, looked up, the tested form may be a part): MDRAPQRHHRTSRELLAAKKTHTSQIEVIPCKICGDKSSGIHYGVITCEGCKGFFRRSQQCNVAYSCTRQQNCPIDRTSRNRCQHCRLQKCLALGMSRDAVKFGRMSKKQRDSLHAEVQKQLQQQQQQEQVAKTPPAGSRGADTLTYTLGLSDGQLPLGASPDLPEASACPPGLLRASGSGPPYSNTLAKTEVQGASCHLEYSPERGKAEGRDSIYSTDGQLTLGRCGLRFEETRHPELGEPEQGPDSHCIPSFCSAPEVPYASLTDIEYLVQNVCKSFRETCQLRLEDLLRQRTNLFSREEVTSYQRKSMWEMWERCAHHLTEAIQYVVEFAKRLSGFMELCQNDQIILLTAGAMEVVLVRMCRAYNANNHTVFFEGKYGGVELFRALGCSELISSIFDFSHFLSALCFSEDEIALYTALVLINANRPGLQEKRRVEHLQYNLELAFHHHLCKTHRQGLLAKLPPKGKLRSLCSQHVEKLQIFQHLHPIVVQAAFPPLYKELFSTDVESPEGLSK
#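 Read-out: Photinus luciferase luminescence; inhibitors lower reporter signal. Insect Schneider cells with Gal4-ROR gamma fusion under metallothionein promoter, UAS reporter; 700 uM final copper sulfate induction, 20 hr, ambient temperature.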
# IL1B secr inh: inflammasome signaling inhibition, IL-1 beta readout | THP-1 LPS/ATP IL-1B secretion, AlphaLISA, 16 h; active compounds read low | activity change, % at 57.5 µM | hit rate 4.7% among 360,000 | AID 743279; in the data active means activity change below about -50%; inconclusive means mostly about -30% to -49%
#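 THP-1 cells pretreated 1 hr with compounds (up to 57.5 uM final), then stimulated with LPS (250 ng/mL final) plus ATP (1.25 mM final); secreted IL-1B measured by AlphaLISA after 16 hr, decreased signal indicating inhibition.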
# Numbers without * were called inactive; ? = inconclusive; . = not tested or not shown; [ ] = dose if it differs, or a comment. A selection: hits, their analogues and other compounds. The true share with any hit is near 21%. Unless noted, the call rests on the fitted dose curve; in most records, active means well fitted curve in the direction sought with a large enough effect; inconclusive means small, poorly fitted or top-dose-only effect, or another doubt; inactive means no such curve, though single readings can be large; an effect the other way counts as inactive or inconclusive. On the % scale 0 is the no-effect control and ±100 the full control effect.
SMILES,ELG1 DNA repair,VP16 counter,DT40 TDP1 CPT,TDP1 cell noCPT,RORg inh,IL1B secr inh
C(=NN1CCCCCC1)c1ccc2ccccc2n1,.,.,?,16µM*,.,-4
Cc1ccc(S(=O)(=O)N2CCCN(S(=O)(=O)c3ccc4ccccc4c3)CC2)cc1,?,12%,8.2µM*,?,12%,-16
CN(c1ccccc1)S(=O)(=O)c1cccc(NS(=O)(=O)c2ccc(/C=C/C(=O)O)cc2)c1,9%,0%,0%,-15%,-4%,6
COc1ccc2cc(C(=O)c3ccccc3)c(=O)oc2c1,?,-8%,-21%,-9%,31%,-8
Clc1ccc(-c2nnc(-c3ccccc3)c(N3CCSCC3)n2)cc1,?,1%,21µM*,?,20%,-30
CCOC(=O)c1ccc2c(c1)nc(SCc1cn3ccsc3n1)n2CC,0%,?,?,16µM*,?,?
O=C1OCCN1c1c(-c2ccccc2)c(N2CCOCC2)nc2ccccc12,.,.,12µM*,15µM*,.,16
C=N[C@H](C(=O)N[C@@H]1C(=O)N2[C@@H]1SC(C)(C)[C@@H]2C(=O)O)c1ccccc1,.,-7%[17 µM],.,.,4%[16.9 µM],.
O=S1(=O)CCO[C@H]2CCCC[C@@H]2N1Cc1ccc(Cl)cc1,.,.,?,20µM*,.,.
Cc1ccccc1NC(=O)N1CCC(NC(=O)C2CCCCC2)CC1,-7%,-12%,-3%,-11%,-30%,-13
CC(C)(CNC(=O)c1cc2ccccc2o1)N1CCOCC1,-10%,0%,-2%,4%,-16%,7
CCCCNc1nc(Cl)nc(Nc2ccc(C)cc2)n1,.,.,-13%,-24%,.,10
c1ccc(-c2noc(C3CCCCC3)n2)nc1,?,-27%,-13%,-18%,3.5µM*,-4
O=C(CSc1nc2nn(-c3ccccc3)c(=O)c-2c2n1CCCCC2)NCCCc1ccccc1,8%,0%,2%,4%,29%,-60*
COCC(=O)N[C@H]1CC[C@@H](CC(=O)NCc2ccccc2OC)O[C@@H]1CO,.,.,-3%,-9%,.,44
O=C(O)CCCNC(=O)CC1S/C(=N/N=C/c2ccccc2O)NC1=O (stereo not drawn),-18%,-11%,1%,0%,-22%,-25
Cc1ccc(NS(=O)(=O)c2cc(NC(=O)c3ccc4c(c3)NC(=O)CS4)ccc2Cl)c(C)c1,23µM*,1%,?,26µM*,?,?
Nc1nc(SCc2ccc(Br)cc2)c2ncn(C3OC(CO)C(O)C3O)c2n1 (stereo not drawn),.,.,-3%,?,.,8
COc1cccc2c1CCCC2CCCN1CCN(C2CCCCC2)CC1 (stereo not drawn),.,-1%,.,.,-2%,.
CCOCCCNC(=O)C(NC(=O)c1ccc(NC(C)=O)cc1)c1ccc(C)cc1 (stereo not drawn),12%,?,?,-42%,3%,-10
COc1ccc(Cc2[nH]n3c(=O)c(Cl)c(C)nc3c2-c2ccccc2)cc1,16%,3%,?,?,-11%,75
COc1ccc(-n2ncc(Cl)c(Cl)c2=O)cc1,?,?,4.1µM*,2.9µM*,2µM*,-107*
O=C1[C@H]2[C@@H](c3ccc(C(F)(F)F)cc3)N[C@]3(CCCN(Cc4ccc(F)cc4)C3=O)[C@H]2C(=O)N1Cc1ccccc1,.,.,?,?,.,-56*
COc1ccc(-c2csc(NC(=O)CN3C(=O)C4CC=CCC4C3=O)n2)cc1OC (stereo not drawn),.,.,?,8.2µM*,.,0
CC(=O)/C(=N/Nc1ccccc1)N1CCOCC1,14%,-4%[0.365 µM],-17%,-5%,-5%,-12
SMILES,ELG1 DNA repair,VP16 counter,DT40 TDP1 CPT,TDP1 cell noCPT,RORg inh,IL1B secr inh
C=CCn1cc(C(=O)N2CCN(c3ccccc3)CC2)c(=O)c2cc(S(=O)(=O)N3CCCC3)ccc21,-1%,1%,?,3%,16%,-3
Clc1ccc(NNc2ccnc3cc(Cl)ccc23)cc1,3%,-1%,?,?,-30%,-30
CNc1ccccc1C(C)(C)c1cc(-c2cccc(OC)c2)no1,1.5µM*,?,4.6µM*,5.2µM*,1.4µM*,7
O=C(c1ccc(-n2ccnc2)cc1)N1CCCC(CO)(Cc2cccc(Cl)c2)C1 (stereo not drawn),0%,4%,4.6µM*,?,?,-1
CCCn1c(SCC(=O)Nc2cc(C)on2)nc2c1c(=O)n(C)c(=O)n2C,.,.,-27%,-32%,.,10
COc1ccc(SCC(=O)c2cc(C)c(OC(=S)N(C)C)c(C)c2)cc1,-14%,-15%,21µM*,?,16%,-20
Cc1cc(C)n(-c2ccc(C(=O)N3CCN(S(=O)(=O)c4cccc(Br)c4)CC3)cc2)n1,.,.,21µM*,21µM*,.,0
Cc1ccc2nc(Cl)c(C3CC(c4cccs4)=NN3C(=O)CCCC(=O)O)cc2c1 (stereo not drawn),11%,-2%,-19%,8.2µM*,-7%,29
CCCCCCCCn1c2c(c(=N)c3ccccc31)CCC2,6%,-7%,0.41µM*,0.41µM*,0%,-96*
C(=NN1CCCCCC1)c1cccc2ccccc12,.,.,-2%,?,.,-19
COc1cc(C(=S)N2CCOCC2)ccc1OS(=O)(=O)c1ccc(NC(C)=O)cc1,12µM*,-8%,18µM*,9.2µM*,13%,0
O=C(c1ccc2c(c1)N(Cc1ccccc1F)C(=O)c1ccccc1S2)N1CCOCC1,0%,-27%,-1%,-8%,?,-5
CCCCCCn1c(=O)n2n(c1=O)C[C@]1(OC(=O)NC3CC3)CN(S(=O)(=O)c3ccc(C)cc3)C[C@]1(O)C2,.,.,?,12µM*,.,19
CCCCCCC(=O)Nc1nc(C)c(-c2csc(Nc3cc(OC)ccc3OC)n2)s1,?,10%,?,18µM*,-26%,-3
O=Cc1ccc(N2CCOCC2)cc1,.,.,10%,-3%,.,.
COC(=O)c1ccccc1NC(=O)CCCOc1cc(=O)n(C)c2ccccc12,.,.,?,?,.,26
CC(C)Cn1cc(F)c(=O)n(CC(C)C)c1=O,8%,-5%,-13%,-9%,-6%,-8
CS(=O)(=O)N1CCC(C(=O)Nc2ccc(Cl)c(C(F)(F)F)c2)CC1,-3%,-30%,?,23µM*,32%,-11
CCc1ccccc1OCCCOc1ccc(OC)cc1,3%,-19%,1%,0%,-3%,41
CCN(CC)C(=O)CSc1nc(-c2ccccc2F)nc2c1Cc1c(CO)cnc(C)c1O2,.,.,3.7µM*,4.6µM*,.,.
COc1ccc(-c2nnc(COc3ccc4ccccc4c3)o2)cc1OC,-16%,-1%,-16%,?,38%,-11
